# Shiga toxin inh = inhibitors of Shiga toxin in Vero cells; Vero cells, Shiga toxin protein synthesis inhibition reporter; inhibition, % at 38.7 µM; 290,000 tested, 9.2% active; AID 2315; in the data active = inhibition mostly above about 28%, no sharp cut-off; inactive = mostly below about 43%; also: 0% is about no effect
# Pf growth 96h = P. falciparum growth inhibition at 96 hours; P. falciparum luciferase reporter growth, 96 h; Potency, µM (series often up to 28.7 µM), inactives show top-dose activity change, negative = inhibition, actives largely listed as inhibitors; 320,000 tested, 6.9% active; also: potency is read from the fitted curve at half-maximal effect; % is scaled to controls: 0 for no effect and ±100 for the full control effect
#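 Cell-based qHTS: luciferase-tagged P. falciparum in erythrocytes (2% hematocrit, 0.05% parasitemia final) incubated with compounds for 96 hours, 37 C, 5% CO2; luciferase detection reagent then added and luminescence measured.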
# Pf growth 48h = inhibits P. falciparum growth in the first generation, 48 h | P. falciparum luciferase growth in erythrocytes, 48 h | Potency, µM (highest dose often 28.7 µM), without a hit: at the highest dose activity change, negative = inhibition, actives largely listed as inhibitors | 310,000 tested, 5.9% active; also: potency is read from the fitted curve at half-maximal effect; % is scaled to controls: 0 for no effect and ±100 for the full control effect
#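 Read-out is firefly luciferase luminescence from an integrated reporter in P. falciparum, so falling signal marks reduced parasite growth. Infected erythrocytes were at 2% hematocrit and 0.1% parasitemia (final) in Albumax-supplemented RPMI 1640.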
# CHX counter = affects cycloheximide protein synthesis inhibition readout, counter-screen; cell reporter, cycloheximide protein synthesis inhibition counterscreen; max response, %; 300,000 tested, 12% active; AID 2314; in the data active = max response mostly above about 13%, no sharp cut-off; inactive = mostly below about 14%; also: read at 38.3 µM for the half of the compounds with a filed dose; 0% is about no effect
# Giardia FBPA inh = blocks Giardia fructose-bisphosphate aldolase activity | AID 2451 | Potency, µM (doses to about 59.6 µM), for the others: at the top dose activity, negative = inhibition, usual class: inhibitors | 290,000 tested, 0.71% active | A8B2U2 | purified Giardia FBPA; also: potency is read from the fitted curve at half-maximal effect; % is scaled to controls: 0 for no effect and ±100 for the full control effect; nearly all actives have a fitted effect of over 55% in size
# Target sequence (A8B2U2 whole entry, looked up): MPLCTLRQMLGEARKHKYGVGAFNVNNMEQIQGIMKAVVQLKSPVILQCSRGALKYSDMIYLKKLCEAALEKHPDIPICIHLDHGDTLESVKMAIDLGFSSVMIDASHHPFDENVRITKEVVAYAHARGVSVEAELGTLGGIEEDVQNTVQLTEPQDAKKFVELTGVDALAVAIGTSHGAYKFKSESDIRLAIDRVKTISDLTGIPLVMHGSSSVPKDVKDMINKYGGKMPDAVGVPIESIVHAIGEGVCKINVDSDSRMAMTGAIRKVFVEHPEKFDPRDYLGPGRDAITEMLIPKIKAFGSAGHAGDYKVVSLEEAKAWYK
#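 40 nM FBPA preincubated 10 min at RT with compound (up to 57.5 uM final), then substrate plus GAPDH/TPI/NAD/arsenate coupling and diaphorase/resazurin added. Fluorescence read after 20 min at RT, 525/598 nm.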
# NS1 function inh = influenza NS1 inhibition | Potency, µM (titrated, usually from 46.1 µM), for the others: top-dose activity, positive = more growth | 270,000 tested, 0.4% active; calls by dose curve; also: potency is read from the fitted curve at half-maximal effect; actives are rising curves; nearly all actives have a fitted effect of over 50% in size
#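 Growth recovery, yeast-based: influenza A NS1 expressed in S. cerevisiae causes slow growth, and suppressors are detected by OD600. The parent strain without NS1 is used as positive control.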
# * = called active by the depositor; ? = inconclusive; nt = no result shown; [ ] = dose if it differs, or a comment. The list is not random: actives were taken first. Their share in the collection is about 21%. Unless noted, calls follow the shape of the dose curve; as a rule, active = well fitted curve in the direction sought with a large enough effect; inconclusive = small, poorly fitted or top-dose-only effect, or another doubt; inactive = no such curve, though single readings can be large; an effect the other way counts as inactive or inconclusive.
SMILES,Shiga toxin inh,Pf growth 96h,Pf growth 48h,CHX counter,Giardia FBPA inh,NS1 function inh
Cc1ccc(CNC(=O)CNS(=O)(=O)c2ccc(Br)s2)cc1,-13.6,-1.7%,33.0%,3.1,6.3%,14.0%
Cc1c(CCC(=O)N2CCC[C@H]2C(=O)O)c(=O)oc2c(C)c3oc4c(c3cc12)CCCC4,4.9,-20.3%,71.6%,8.5*,-5.1%,29.3%
Cc1ccc(-c2nnc(Nc3ccc(C(=O)N(C)C)cc3)c3ccccc23)cc1S(=O)(=O)NC(C)(C)CO,-5.6,?,2.33µM*,1.4,12.4%,-13.0%
COc1ccc(CC(=O)Nc2cccc(C(C)=O)c2)cc1S(=O)(=O)N1CCOCC1,nt,-19.3%,-12.6%,nt,nt,nt
Cc1csc(NC(=O)c2cccs2)n1,100.4*,nt,213.4%,54.5*,-7.2%,-17.7%
COc1cccc(NC(=O)c2ccc3c(c2)CCCC3)c1,73.0*,311.2%,272.7%,48.8*,2.5%,-32.7%
N#Cc1ccc(NC(=O)Nc2cccc(C#N)c2)cc1,13.3,6.57µM*,11.7µM*,-1.3,0.6%,-4.8%
CN1CCN(c2ccc(NC(=O)c3cccc(OCc4ccccc4)c3)cc2)CC1,59.6*,nt,10.4µM*,23.2*,1.2%,-13.4%
CC1(OC(=O)C2CCCC2)C(=O)C=C2C=C(c3ccsc3)N(CCCCO)C=C2C1=O (configuration not stated),-6.5,?,?,-6.7,?,4.0%
CN(C)c1ccc(-c2cccc(C3CC=CC4C3C(=O)N(Cc3ccccc3)C4c3ccc4ccccc4c3)c2)cc1 (configuration not stated),21.3,?,9.28µM*,3.6,-3.4%,-0.9%
O=C(Nc1cccc(-c2nc3ccccc3[nH]2)c1)c1cccc(NC(=O)c2ccco2)c1,-18.8,nt,?,-6.8,4.0%,4.4%
CCOc1ccc(C(=O)NCCc2ccccc2)cc1,32.5,26.0%,nt,23.8*,-3.0%,-91.5%
O=C(CCCOc1ccccc1)N1CCN(c2ccc(F)cc2)CC1,111.6,11.7µM*,nt,24.4*,-6.2%,-58.2%
COc1ccc(C(=O)N2CCC3(CCCN(Cc4nccs4)C3)CC2)cc1,nt,nt,nt,nt,-0.9%,nt
O=C(CSc1nnc(COc2ccc3c(c2)CCCC3)o1)Nc1ccc(F)cc1,15.1,-25.2%,-3.5%,14.0,5.8%,1.1%
Cc1ccc(C(=O)N/N=C/c2ccc(N3CCOCC3)cc2)c(C)c1,-2.1,1.0%,19.0%,1.7,-0.3%,nt
CCOc1ccccc1NC(=O)COC(=O)CC(C)(C)CC1=NS(=O)(=O)c2ccccc2N1,-3.1,-16.3%,-3.3%,8.0,nt,-10.3%
CN1c2ccccc2C(C)(C)C12C=Nc1c(ccc3ccccc13)O2 (configuration not stated),99.4*,?,?,27.1*,11.2µM*,-36.3%
Cc1ccc(Cl)cc1N(CC(=O)NCc1ccccc1)S(C)(=O)=O,-4.3,-36.8%,5.1%,1.6,13.3%,20.6%
CCC(Oc1ccccc1)C(=O)OCC(=O)N(CC)c1c(N)n(Cc2ccccc2)c(=O)[nH]c1=O (configuration not stated),nt,-1.7%,-3.1%,nt,nt,nt
CCc1ccc(NC(=O)NC2CCCCCCC2)cc1,119.1*,?,108.9%,53.3*,nt,-4.6%
C[C@H](C(=O)NCc1ccccc1)C(=O)c1ccccc1,-5.0,45.4%,7.6%,-2.6,2.7%,0.2%
C/C(=N\NC(=O)CN1CCCCC1)c1ccccc1O,39.4*,31.7%,?,23.2*,-16.0%,2.4%
CC(C)(O)[C@@H]1CCC[N+]2(C)CCCC[C@H]12 (some centres not stated),nt,nt,nt,nt,0.5%,nt
COC(=O)NC(c1ccc(Cl)cc1)C(C(C)=O)C(=O)OC (configuration not stated),nt,nt,nt,nt,0.2%[12.9 µM],nt
SMILES,Shiga toxin inh,Pf growth 96h,Pf growth 48h,CHX counter,Giardia FBPA inh,NS1 function inh
Cn1c(/C=C(\C#N)C(N)=S)ccc1-c1ccc(Br)cc1,26.9,?,?,14.6*,0.7%,5.2%
O=C(CSc1ccc(-c2cccnc2)nn1)Nc1ccccc1,7.5,11.7µM*,4.3%,6.1,nt,3.9%
O=C(Nc1ccc(SC(F)F)cc1)c1cc(-c2ccncc2)nc2ccccc12,nt,5.22µM*,?,nt,nt,nt
CC(=O)Nc1nnc(SCc2ccccc2F)s1,44.0*,nt,73.3%,23.8*,0.7%,-48.5%
Fc1ccc(Nc2ncnc3ccccc23)cc1,nt,8.9%,23.9%,22.2*,?,-45.4%
Cc1cc2occ(CC(=O)N(CC(C)C)c3c(N)n(Cc4ccccc4)c(=O)[nH]c3=O)c2cc1C,nt,-6.9%,16.5µM*,nt,nt,nt
CC(C)C(C(=O)NC1=NCCS1)c1ccc(Cl)cc1 (configuration not stated),-4.9,?,3.7µM*,6.2,2.2%,nt
COc1ccc(-c2noc(C)c2-c2ccc3ccccc3n2)c(O)c1,-16.5,14.7µM*,11.7µM*,-4.2,0.8%,-158.5%

# From PubChem BioAssay
